Test systems include NCI-H23 lung; NCI-H226 lung; NCI-H322M lung; HOP-62 NSCLC; NCI-H460 lung; HOP-92 NSCLC; A549/ATCC NSCLC; 786-0 renal; COLO 205 colon; DU-145 prostate; K-562 leukemia; MALME-3M melanoma; MDA-MB-231 breast; SF-268 CNS; SF-295 CNS; SF-539 CNS; UACC-257 melanoma; M14 melanoma; RXF 393 renal; NCI-H522 lung.
Holding throughout (test): NCI-60 one-dose screen, 48 h (100 = growth as untreated, 0 = no growth, -100 = all killed)
Common to all, as to conditions: 10 µM

Compounds without any hit were thinned out: in the full panel of roughly 83,000, 20% have a hit.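 Note: values are percent growth. 100 is the growth of untreated cells, values between 100 and 0 indicate rising inhibition; between -100 and 0 indicates cell death.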 Values without a mark were called inactive. The source made the active and inactive calls. The calls were made as follows: active = growth percent below 10; inactive = the rest.

The source of these data is PubChem BioAssay (NCI).

For `O=c1oc2ccccc2cc1-c1csc(N=Nc2c(O)[nH]c3ccc(Br)cc23)n1`, the growth with NCI-H23 lung is 61.5%; with NCI-H226 lung, 58.4%; with NCI-H322M lung it was 92.9%; with HOP-62 NSCLC, 40.2%; with NCI-H460 lung, 106%; in the assay with HOP-92 NSCLC, -7.7% (active). Further, the growth is 100% in the assay with A549/ATCC NSCLC; 12.5% in the assay on 786-0 renal; 127% in the assay on COLO 205 colon; 94.2% in the assay on DU-145 prostate; 103% in the assay on K-562 leukemia; 56.3% in the assay on MALME-3M melanoma. Besides, the growth in the assay on MDA-MB-231 breast is 56.5%; with SF-268 CNS, 51.2%; in the assay on SF-295 CNS, 39.5%; in the assay with SF-539 CNS, 35.6%; in the assay with UACC-257 melanoma, 105%; with M14 melanoma it was 97.5%.

With `O=C(Nc1nc2ccccc2s1)c1ccc(Br)cc1`, the growth is 74% in the assay with NCI-H23 lung; 67.4% in the assay on NCI-H226 lung; 83.4% in the assay with NCI-H322M lung; 101% in the assay with HOP-62 NSCLC; 81.6% with NCI-H460 lung; 100% in the assay on HOP-92 NSCLC. Moreover, the growth with A549/ATCC NSCLC was 84.9%; in the assay with 786-0 renal, 99.6%; with DU-145 prostate, 97.2%; in the assay on K-562 leukemia, 64.1%; in the assay on MALME-3M melanoma, 85.2%; in the assay with MDA-MB-231 breast, 93.4%. Further, the growth was 112% in the assay on SF-268 CNS; 67.3% in the assay with SF-295 CNS; 92.8% with SF-539 CNS; 85% with UACC-257 melanoma; 96% with M14 melanoma.

Consider `COC[C@@H](CC(C)C)N=C1NC(=O)/C(=C/c2ccc3ncoc3c2)N1`, for which the growth was -14.2% (active) in the assay on NCI-H23 lung; 0.124% (active) in the assay with NCI-H226 lung; 20.4% in the assay with NCI-H322M lung; 14.4% with HOP-62 NSCLC; 6.38% (active) with NCI-H460 lung; 15.8% in the assay with HOP-92 NSCLC. Besides, the growth is 13.7% in the assay with A549/ATCC NSCLC; 22.2% in the assay on 786-0 renal; -16.1% (active) with COLO 205 colon; 22.6% in the assay on DU-145 prostate; 14.4% in the assay with K-562 leukemia; 32.5% in the assay with MALME-3M melanoma. In addition, the growth in the assay on MDA-MB-231 breast was 12.3%; with RXF 393 renal, -8.35% (active); in the assay on SF-268 CNS, 22%; in the assay on SF-295 CNS it was 34.4%; in the assay on SF-539 CNS, -5.08% (active); with UACC-257 melanoma, 11.5%. Moreover, in the assay with M14 melanoma, the growth is 41%.

In the case of `COc1ccc(C(=O)Nc2sc3c(c2C#N)CCC(=O)C3)cc1C(F)(F)F`, the growth in the assay with NCI-H23 lung is -13.7% (active); with NCI-H226 lung, 6.58% (active); in the assay on NCI-H322M lung, 85.9%; with HOP-62 NSCLC, -9.95% (active); in the assay with NCI-H460 lung, 0.213% (active); in the assay with NCI-H522 lung, -64.4% (active). Also, the growth with A549/ATCC NSCLC is 25.5%; in the assay on 786-0 renal, 7.91% (active); in the assay on COLO 205 colon, -89.1% (active); in the assay on DU-145 prostate, 25.3%; in the assay with K-562 leukemia it was 3.54% (active); in the assay on MALME-3M melanoma, -52.3% (active). Also, the growth in the assay with MDA-MB-231 breast was -50.8% (active); in the assay on RXF 393 renal it was -41.9% (active); in the assay on SF-268 CNS, 26.8%; in the assay on SF-295 CNS it was -15.4% (active); with SF-539 CNS it was -82.7% (active); with UACC-257 melanoma, -15.8% (active).

As to `CC(C)(C)c1ccc(NCc2cn(-c3ccc(C(=O)O)cc3)nc2-c2ccc(C#N)cc2)cc1`, the growth in the assay with NCI-H23 lung is 8.82% (active); in the assay on NCI-H226 lung, 31.6%; with NCI-H322M lung it was 41%; in the assay with HOP-62 NSCLC, 36.2%; in the assay on NCI-H460 lung it was 11.6%; in the assay with HOP-92 NSCLC, -3.79% (active). Also, the growth in the assay with A549/ATCC NSCLC is 24.3%; in the assay on 786-0 renal it was 22.8%; in the assay on DU-145 prostate, 36.1%; in the assay with K-562 leukemia, 14.8%; with MALME-3M melanoma, 42.9%; with MDA-MB-231 breast, 41.9%. In addition, the growth in the assay with SF-268 CNS is 33.9%; with SF-295 CNS, 19.2%; with SF-539 CNS it was 14.3%; in the assay on UACC-257 melanoma, 45.5%; in the assay with M14 melanoma, 30.1%.

Take `CN1CCN(c2ccc(Nc3nc(NCCCNC(=O)c4ccc(F)cc4)c4sccc4n3)cc2)CC1`: the growth is 74.8% in the assay with NCI-H23 lung; 81.2% in the assay with NCI-H226 lung; 79.9% in the assay with NCI-H322M lung; 92.5% in the assay with HOP-62 NSCLC; 62.5% in the assay with NCI-H460 lung; 56.8% with HOP-92 NSCLC. The growth with NCI-H522 lung is 87.5%; in the assay with A549/ATCC NSCLC it was 56.3%; in the assay with 786-0 renal it was -4.91% (active); in the assay on DU-145 prostate, 75.5%; with MALME-3M melanoma, -72.3% (active); in the assay on MDA-MB-231 breast, 58.1%. Moreover, the growth was 10.8% in the assay with RXF 393 renal; 74.6% in the assay on SF-268 CNS; 79.9% with SF-295 CNS; -90% (active) in the assay with SF-539 CNS; -26.7% (active) in the assay with UACC-257 melanoma; -7% (active) with M14 melanoma.

Regarding `O=C(CSc1nnc(-c2c[nH]c3ccccc23)n1-c1ccccc1)Nc1ccc(C(=O)/C=C/c2cccc([N+](=O)[O-])c2)cc1`, the growth in the assay on NCI-H23 lung is 86.2%; with NCI-H226 lung, 72.7%; in the assay with NCI-H322M lung, 100%; with HOP-62 NSCLC it was 98.2%; in the assay on NCI-H460 lung it was 99.2%; in the assay on HOP-92 NSCLC, 104%. Moreover, the growth is 97.2% in the assay on A549/ATCC NSCLC; 101% in the assay with 786-0 renal; 119% with COLO 205 colon; 95.9% in the assay with DU-145 prostate; 86.1% with K-562 leukemia; 90.9% in the assay with MALME-3M melanoma. The growth is 91.7% with MDA-MB-231 breast; 78.8% in the assay on SF-268 CNS; 88.4% in the assay on SF-295 CNS; 89.6% with SF-539 CNS; 102% in the assay with UACC-257 melanoma; 94.1% with M14 melanoma.

Regarding `COc1ccc2nc(Cl)c(-c3cc(-c4ccccc4)nc(=O)[nH]3)cc2c1`, the growth is 57.9% in the assay with NCI-H23 lung; 60.8% with NCI-H226 lung; 78.1% in the assay with NCI-H322M lung; 69.9% in the assay with HOP-62 NSCLC; 18% in the assay with NCI-H460 lung; 55.2% in the assay with HOP-92 NSCLC. For the same molecule, the growth was 66.9% with NCI-H522 lung; 77.4% with A549/ATCC NSCLC; 57.8% in the assay with 786-0 renal; 26.1% with DU-145 prostate; 4.96% (active) in the assay with K-562 leukemia; 83.3% with MALME-3M melanoma. The growth in the assay on RXF 393 renal is 58.5%; in the assay with SF-268 CNS, 60.2%; with SF-295 CNS, 64.4%; in the assay with SF-539 CNS, 11.3%; in the assay on UACC-257 melanoma it was 105%; with M14 melanoma it was 81.9%.
